Screening results as filed in PubChem.
Only some compounds are listed: those with a hit (about 3.1% of all), similar ones and a draw of the others.
C2C12 statin – suppressors of simvastatin-induced myotoxicity in C2C12 myotubes; rescue of ATP level, % at 7.49 µM; AID 602340; ATP luminescence, 48 h; scaled: DMSO 0, geranylgeraniol control 100; 330,000 tested, 0.78% active;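 active = mean ATP rescue above about 67%, or every replicate alone reaching that limit, limit read from the data, passing the limit was not always enough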;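 note: myotubes were challenged with 10 µM simvastatin during compound exposure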
PAX8 inh HTS – lowers PAX8-driven luciferase in RMG-I cells | RMG-I TPO-luciferase reporter, SteadyGlo, 24 h | inhibition, % at 12.6 µM | 360,000 tested, 1.2% active | AID 652154;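 active = mean replicate inhibition at least 60% with every replicate also reaching 60%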;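 note: luciferase light reporting Pax8 driven TPO promoter activity; plate controls were median of neutral control wells for no effect and mitoxantrone controls for full effect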
miR122 inh – inhibitors of miR-122 in Huh7 cells. Huh7 miR-122 Renilla luciferase sensor, 48 h; neutral wells = 0, positive control = 100. activation (reporter increase), % at 12.5 µM. 340,000 tested, 0.3% active;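 active = mean replicate activation score at least 90 and every replicate individually at or above 90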;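 note: higher luciferase means less miR-122 activity so hits act as miR-122 inhibitors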
HIV Env fusion – HIV envelope-mediated fusion inhibition | HeLa-JRFL Env/CEM21 cell fusion, luciferase | inhibition, % at 12.3 µM | 360,000 tested, 1.1% active;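 active = mean replicate inhibition score of at least 50 and every replicate individually at or above 50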;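 note: 0% = plate neutral controls and 100% = maraviroc near 300 nM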
INS-1E GSIS act – primary screen for activators of insulin secretion dependent on glucose, INS-1E cells, GLuc reporter luminescence. INS-1E GLuc reporter insulin secretion, 2-3 h. activation, % at 16.6 µM. 370,000 tested, 0.61% active. AID 743287;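 active = lowest replicate activation of at least 40%, so every replicate reaches that level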;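 note: 0% = median of neutral control wells and 100% = median of IBMX positive control wells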
EWS-Fli block – blocks EWS/Fli oncoprotein-driven transcription; inhibition, % at 12.6 µM; 350,000 tested, 0.67% active; AID 651661; A673 NR0B1-luciferase reporter, viability-normalised;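 active = mean inhibition of at least 50% after viability correction, with every replicate also passing that limit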;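 note: firefly luciferase signal divided by Alamar Blue viability fluorescence both relative to DMSO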
Starred values were filed as active, the others as inactive; · = no result given; [ ] = remark or other dose.

SMILES	C2C12 statin	PAX8 inh HTS	miR122 inh	HIV Env fusion	INS-1E GSIS act	EWS-Fli block
CCCNC(=O)N1C[C@@H](C)[C@H](OC)CN(C)C(=O)c2cc(NC(=O)C3CCC3)ccc2OC[C@H]1C	-2	·	17[16.7 µM]	·	-1	4
CCCCNC(=S)N1CCn2cccc2C1c1ccc(F)cc1 (configuration not stated)	·	-13	·	58*	9	-1
CCOc1ccccc1C=C1SC(=S)NC1=O	-27	-19	-2	78*	-30	-14
C[C@H](CO)N1C[C@H](C)[C@@H](CN(C)Cc2ccc3c(c2)OCO3)OCCCC[C@H](C)Oc2ccc(NC(=O)Nc3ccc(F)cc3)cc2C1=O	-91	23	1[16.7 µM]	-27[16.7 µM]	-12	10
CC1(C)CC[C@]2(C(=O)O[C@@H]3OC(CO)[C@@H](O)[C@H](O)[C@H]3O)CC[C@]3(C)C(=CCC4[C@@]5(C)CC[C@H](O[C@@H]6OC(C(=O)O)[C@@H](O)[C@H](O)[C@H]6O)C(C)(C)C5CC[C@]43C)[C@@H]2C1 (some centres not stated)	3	-7	0	-50	9	4
CCOc1nc(C)ccc1-c1noc(-c2ccccc2OC)n1	·	-74	-5	-141	·	·
COc1ccc(C(=O)N2C[C@@H]3[C@H](c4ccccc42)[C@H](CO)N3Cc2ccccc2Cl)cc1	3	-14	194*[16.7 µM]	·	-2	8
COc1ccc(-c2csc(NC(=O)c3ccccc3NS(=O)(=O)c3ccc(F)c(F)c3)n2)cc1	-96	97*	-13	43	-69	21
CO[C@@H]1CN(C)C(=O)c2ccc(NC(C)=O)cc2OC[C@H](C)N(CC2CCCCC2)C[C@H]1C	0	-6	·	·	-8	-4
CC(C)c1ccc(/C=C/C(=O)N2CCc3ccccc3C2)cc1	-3	67*	8	·	-2	3
CCOC(=O)[C@@H]1[C@H]2COc3cc(OC)ccc3[C@H]2N2C(=O)N(c3ccc(C(F)(F)F)cc3)C(=O)[C@]12C	-32	15	-2	109*	-29	8
O=C(c1ccc(C(F)(F)F)cc1)C1CCCN(C(=O)CCN2CCCO2)C1 (configuration not stated)	67*	-14	13	17	-3	4
O=c1cc2oc3cc(O)c(O)cc3c(-c3ccccc3[N+](=O)[O-])c-2cc1O	6	102*	86	54	-1	-55
CCOc1ccccc1N1CCN(C2=C(NS(=O)(=O)c3cccs3)C(=O)c3ccccc3C2=O)CC1	110*	·	-2	·	·	·
Cn1cnc(S(=O)(=O)N[C@@H]2C=C[C@H](CC(=O)Nc3ccccc3)O[C@@H]2CO)c1	2	·	·	-1[16.7 µM]	15	0
CCc1ccc(NC(=O)CN2CCc3ccccc3C2)cc1	0	·	265*	-5	·	·
CC(C)(C)n1ncc2c(=O)n(CC(=O)c3ccc(Cl)cc3)cnc21	-13	·	0	·	·	·
COc1ccc2c3c(n(C)c2c1)[C@@H](CO)N(C(=O)CN(C)C)CC31CN(C(=O)NC(C)C)C1	·	·	·	·	26	2
COc1ccc(NC(=O)COc2ccccc2)c(OC)c1	98*	-40	-3	-100	·	·
COc1ccc(CN(C)C[C@@H]2Oc3ccc(NC(=O)Nc4ccc5c(c4)OCO5)cc3C(=O)N([C@H](C)CO)C[C@@H]2C)cc1	1	·	-9[16.7 µM]	16[16.7 µM]	8	4
O=C(C[C@H]1C[C@@H]2c3cc(NS(=O)(=O)c4ccc(F)cc4)ccc3O[C@@H]2[C@@H](CO)O1)NCc1ccc(Oc2ccccc2)cc1	-27	101*	3[16.7 µM]	-66[16.7 µM]	-38	49
COc1cc(S(=O)(=O)N(Cc2ccco2)C2CCCC2)ccc1-n1cnnn1	4	·	22	·	-34	11
CO[C@H](CN(C)S(=O)(=O)c1ccc(Cl)cc1)[C@@H](C)CN([C@@H](C)CO)S(=O)(=O)c1cccc(Cl)c1	12	-2	·	77*[16.7 µM]	-30	9
CCOC(=O)/C=c1\sc2n(c1=O)CCN=2	-5	·	0	-27	48*	·
CCn1cc(C(=O)NC2CCCc3c2cnn3-c2cccc(C)c2C)cn1 (configuration not stated)	-4	44	3	57*	-23	-7
SMILES	C2C12 statin	PAX8 inh HTS	miR122 inh	HIV Env fusion	INS-1E GSIS act	EWS-Fli block
C[C@@H]1CN([C@@H](C)CO)C(=O)c2cc(C#CC3(O)CCCC3)cnc2O[C@@H]1CN(C)Cc1ccccc1	0	·	2[16.7 µM]	-15[16.7 µM]	-9	-5
CC(C)Oc1ccc(C(=O)Nc2nnc(SCC(=O)N3CCOCC3)s2)cc1	·	70*	-3	-10	-7	60*
Cc1noc(C)c1NC(=O)Nc1ccc2c(c1)C(=O)N([C@@H](C)CO)C[C@H](C)[C@@H](CN(C)C(=O)Nc1cccc3ccccc13)O2	·	-8	·	·	8	·
CN(C)C(=O)CCC(=O)N1CCCC(C(=O)c2ccc3c4c(cccc24)CC3)C1 (configuration not stated)	-7	-20	-3	80*	-13	-6
O=C(Nc1ccccc1)N1CC(=O)N2[C@H](CO)[C@H](c3ccc(C#CC4CCCC4)cc3)[C@@H]2C1	·	·	·	·	-14	-5
Cc1cccc(S(=O)(=O)N2CC[C@@H]3[C@H](CO)Nc4ccc(C5=CCCCC5)cc4[C@@H]32)c1	-15	83*	-19[16.7 µM]	·	4	5
O=[N+]([O-])c1ccc(-c2nc(NCC3CCCO3)c3ccccc3n2)cc1 (configuration not stated)	-7	0	·	4	44*	-4
C[C@@H]1CN([C@@H](C)CO)C(=O)c2cc(NC(=O)Nc3ccc(C(F)(F)F)cc3)ccc2O[C@H]1CN(C)C(=O)NC1CCCCC1	-6	3	1[16.7 µM]	·	-19	-4
C[C@@H]1CN([C@H](C)CO)C(=O)c2cc(NC(=O)Cc3ccccc3)ccc2O[C@H]1CN(C)Cc1ccccc1	1	-7	6[16.7 µM]	-1[16.7 µM]	-2	-2
CCCc1cc(C(=O)Nc2cc(C)nn2-c2ccccc2)no1	-6	7	-5	60*	2	-1
O=C(NCCN1C(=O)S/C(=C\c2ccc(Cl)c([N+](=O)[O-])c2)C1=O)C1=COCCO1	29	70*	44	-17	1	41
C[C@@H]1CCCCO[C@H](CN(C)Cc2ccc3c(c2)OCO3)[C@@H](C)CN([C@H](C)CO)C(=O)c2cc(NC(=O)Nc3ccc4c(c3)OCO4)ccc2O1	·	-15	2[16.7 µM]	19[16.7 µM]	-19	5
Cc1ccc(C2C(C#N)=C(N)Oc3cc(N)ccc32)cc1 (configuration not stated)	-4	-12	1	9	18	1
COc1ccc(-c2cc3ccccc3oc2=O)cc1NC(=S)NC(=O)c1ccc2c(c1)OCCO2	-79	·	-6	-218	94*	·
COc1ccccc1CNC(=O)CCS(=O)(=O)Cc1ccc(C)cc1	1	-3	3	-4	88*	·
O=C(OCn1ncc(Br)c(Br)c1=O)c1ccccc1Cl	·	·	-9	·	115*	·
Cc1ccc(C)c(S(=O)(=O)NCC(c2ccc3c(c2)OCO3)N2CCOCC2)c1 (configuration not stated)	1	2	101*	50	-37	-19
C[C@@H]1CCCCO[C@H](CN(C)C)[C@H](C)CN([C@H](C)CO)C(=O)c2cc(NC(=O)NC3CCCCC3)ccc2O1	5	1	0[16.7 µM]	1[16.7 µM]	6	-1
COc1ccccc1-c1ocnc1C(=O)Nc1ccc(N2CCOCC2)cc1N1CCOCC1	-6	5	1	-3	22	-5
